What all share (test): DAPPL (digital affinity profiling via proximity ligation, sequencing); 10 mM Tris-HCl pH 7.5, 50 mM NaCl, 1 mM DTT, 4% glycerol, room temperature, 30 min; GST-TFs on glutathione beads, 16-mer random dsDNA library, 0.1% formaldehyde crosslink after washing; high values mean tight binding
In experiment [1] the target is T1, FLI1 (Homo sapiens, UniProt Q01543 1-452).
T1 sequence: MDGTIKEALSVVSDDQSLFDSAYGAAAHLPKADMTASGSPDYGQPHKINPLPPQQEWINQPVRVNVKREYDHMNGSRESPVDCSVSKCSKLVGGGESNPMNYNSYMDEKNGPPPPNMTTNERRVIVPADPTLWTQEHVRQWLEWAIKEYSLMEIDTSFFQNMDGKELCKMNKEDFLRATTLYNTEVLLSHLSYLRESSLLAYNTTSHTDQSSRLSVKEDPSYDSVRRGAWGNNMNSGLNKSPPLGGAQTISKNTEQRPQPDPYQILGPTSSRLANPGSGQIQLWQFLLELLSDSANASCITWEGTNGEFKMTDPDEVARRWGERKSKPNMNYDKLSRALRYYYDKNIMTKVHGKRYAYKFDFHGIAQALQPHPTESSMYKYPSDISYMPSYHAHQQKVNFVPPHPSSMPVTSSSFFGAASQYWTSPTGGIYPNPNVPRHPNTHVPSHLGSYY
To be noted: protein: recombinant; tags: N-terminal GST; dsDNA, one strand shown. The method in brief:
(§1)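 Beads coated with glutathione captured GST-fused human transcription factors that had been expressed in yeast, and the factors were then given DNA barcodes and pooled with a tag-only sample. The pools were incubated with 200 nmole of a random double-stranded 16-mer DNA library in Tris/NaCl/DTT/glycerol buffer for 30 min at room temperature, washed, crosslinked with 0.1% formaldehyde and proximity-ligated with BsaI/T4 ligase at 37 °C for 1 h. PCR amplification and Illumina NextSeq500 sequencing came last. Binding signal is each hexamer's read frequency for a factor divided by its frequency for the tag-only sample.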

Experiment [2] concerns the target T2, ELK1 (Homo sapiens, UniProt P19419 1-428).
T2 sequence: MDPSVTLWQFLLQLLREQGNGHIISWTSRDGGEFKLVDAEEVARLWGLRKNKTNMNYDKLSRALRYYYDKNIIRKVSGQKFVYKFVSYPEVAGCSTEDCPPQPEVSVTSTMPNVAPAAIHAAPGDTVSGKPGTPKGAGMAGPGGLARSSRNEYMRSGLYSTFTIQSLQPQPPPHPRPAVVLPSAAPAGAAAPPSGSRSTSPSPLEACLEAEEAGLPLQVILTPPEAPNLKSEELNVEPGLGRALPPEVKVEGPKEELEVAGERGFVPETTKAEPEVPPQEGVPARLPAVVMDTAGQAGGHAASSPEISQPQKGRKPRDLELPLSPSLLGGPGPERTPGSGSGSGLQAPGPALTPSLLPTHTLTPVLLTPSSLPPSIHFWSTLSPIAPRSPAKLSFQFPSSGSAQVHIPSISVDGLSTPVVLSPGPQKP
To be noted: protein: recombinant; tags: N-terminal GST; dsDNA, one strand shown. In outline:
as §1

For experiment [3], the target named is T3, GABPA (Homo sapiens, UniProt Q06546 1-454).
T3 sequence: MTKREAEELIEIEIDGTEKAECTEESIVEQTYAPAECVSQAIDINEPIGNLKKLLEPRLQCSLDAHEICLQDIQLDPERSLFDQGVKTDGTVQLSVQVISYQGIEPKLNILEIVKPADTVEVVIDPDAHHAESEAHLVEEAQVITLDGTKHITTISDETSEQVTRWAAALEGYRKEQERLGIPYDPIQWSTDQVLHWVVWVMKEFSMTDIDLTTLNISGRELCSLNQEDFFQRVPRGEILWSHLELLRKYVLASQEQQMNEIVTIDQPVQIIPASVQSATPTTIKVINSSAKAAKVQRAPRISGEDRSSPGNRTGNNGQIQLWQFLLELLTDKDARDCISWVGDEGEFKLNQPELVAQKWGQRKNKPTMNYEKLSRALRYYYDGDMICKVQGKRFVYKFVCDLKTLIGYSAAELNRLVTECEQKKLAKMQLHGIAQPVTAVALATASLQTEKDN
The settings on record: protein: recombinant; tags: N-terminal GST; dsDNA, one strand shown. In outline: as §1

Experiment [4] has as its target T4, ERG (Homo sapiens, UniProt P11308 1-479).
T4 sequence: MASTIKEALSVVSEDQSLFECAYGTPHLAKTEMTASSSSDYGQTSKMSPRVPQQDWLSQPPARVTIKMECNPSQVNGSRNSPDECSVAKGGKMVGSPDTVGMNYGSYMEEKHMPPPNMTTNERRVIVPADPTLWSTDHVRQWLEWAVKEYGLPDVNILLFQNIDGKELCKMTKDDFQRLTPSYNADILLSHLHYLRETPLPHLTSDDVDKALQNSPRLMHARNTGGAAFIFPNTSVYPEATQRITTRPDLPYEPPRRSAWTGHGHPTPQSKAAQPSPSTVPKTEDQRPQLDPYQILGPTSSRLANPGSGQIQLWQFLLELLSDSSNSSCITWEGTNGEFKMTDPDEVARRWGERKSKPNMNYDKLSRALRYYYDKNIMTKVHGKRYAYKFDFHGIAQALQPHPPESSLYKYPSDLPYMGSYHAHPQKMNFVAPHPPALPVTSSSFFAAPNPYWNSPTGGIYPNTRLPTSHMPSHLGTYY
The settings on record: protein: recombinant; tags: N-terminal GST; dsDNA, one strand shown. In outline: as §1

Experiment [5] has as its target ELF1 (Homo sapiens, UniProt P32519 1-619). To be noted: protein: recombinant; tags: N-terminal GST; dsDNA, one strand shown. In outline: as §1
The target of experiment [6] is T5, EHF (Homo sapiens, UniProt Q9NZC4 1-300).
T5 sequence: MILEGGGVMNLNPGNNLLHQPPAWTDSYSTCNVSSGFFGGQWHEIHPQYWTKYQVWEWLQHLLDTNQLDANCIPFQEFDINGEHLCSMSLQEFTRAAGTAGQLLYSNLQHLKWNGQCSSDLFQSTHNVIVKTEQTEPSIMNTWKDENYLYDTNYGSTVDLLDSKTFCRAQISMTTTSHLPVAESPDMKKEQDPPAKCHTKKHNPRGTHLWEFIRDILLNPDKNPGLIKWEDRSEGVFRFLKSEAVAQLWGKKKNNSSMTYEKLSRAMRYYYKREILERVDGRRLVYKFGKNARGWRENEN
To be noted: protein: recombinant; tags: N-terminal GST; dsDNA, one strand shown. In outline:
as §1

In experiment [7] the target is SPI1 (Homo sapiens, UniProt P17947 1-270). The settings on record: protein: recombinant; tags: N-terminal GST; dsDNA, one strand shown. In outline: as §1
Experiment [8] deals with SPIB (Homo sapiens, UniProt Q01892 1-262). To be noted: protein: recombinant; tags: N-terminal GST; dsDNA, one strand shown. In outline: as §1
Experiment [9] deals with T6, ELK3 (Homo sapiens, UniProt P41970 1-407).
T6 sequence: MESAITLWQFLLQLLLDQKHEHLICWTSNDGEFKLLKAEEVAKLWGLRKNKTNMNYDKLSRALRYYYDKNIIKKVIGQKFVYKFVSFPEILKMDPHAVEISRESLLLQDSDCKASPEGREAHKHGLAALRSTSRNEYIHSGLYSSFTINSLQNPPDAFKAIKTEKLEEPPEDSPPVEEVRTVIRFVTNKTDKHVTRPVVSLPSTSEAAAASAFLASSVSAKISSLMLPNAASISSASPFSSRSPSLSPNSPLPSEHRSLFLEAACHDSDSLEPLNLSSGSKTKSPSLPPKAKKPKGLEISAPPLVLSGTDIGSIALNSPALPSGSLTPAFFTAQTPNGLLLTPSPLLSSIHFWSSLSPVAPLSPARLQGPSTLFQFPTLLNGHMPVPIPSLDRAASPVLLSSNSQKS
The settings on record: protein: recombinant; tags: N-terminal GST; dsDNA, one strand shown. The method in brief:
as §1

The target of experiment [10] is T7, FEV (Homo sapiens, UniProt Q99581 1-238).
T7 sequence: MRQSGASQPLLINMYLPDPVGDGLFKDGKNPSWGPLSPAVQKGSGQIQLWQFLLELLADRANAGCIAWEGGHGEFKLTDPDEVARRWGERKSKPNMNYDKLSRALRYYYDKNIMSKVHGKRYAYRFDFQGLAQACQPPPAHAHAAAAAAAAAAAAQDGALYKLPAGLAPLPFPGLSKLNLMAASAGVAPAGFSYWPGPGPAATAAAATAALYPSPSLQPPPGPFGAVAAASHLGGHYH
To be noted: protein: recombinant; tags: N-terminal GST; dsDNA, one strand shown. In outline: as §1

The target in experiment [11] is ETV5 (Homo sapiens, UniProt P41161 1-510). The settings on record: protein: recombinant; tags: N-terminal GST; dsDNA, one strand shown. In outline: as §1
In experiment [12] the target is HSF1 (Homo sapiens, UniProt Q00613 1-529). The settings on record: protein: recombinant; tags: N-terminal GST; chain copies: 3; dsDNA, one strand shown. The method in brief: as §1
Experiment [13] addresses T8, SPIC (Homo sapiens, UniProt Q8N5J4 1-248).
T8 sequence: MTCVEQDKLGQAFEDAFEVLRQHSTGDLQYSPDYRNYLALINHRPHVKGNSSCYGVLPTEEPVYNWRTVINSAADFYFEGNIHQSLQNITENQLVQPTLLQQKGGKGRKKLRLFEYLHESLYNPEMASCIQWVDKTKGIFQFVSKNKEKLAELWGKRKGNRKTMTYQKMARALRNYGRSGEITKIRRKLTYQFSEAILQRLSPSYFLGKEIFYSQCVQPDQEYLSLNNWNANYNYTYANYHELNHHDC
To be noted: protein: recombinant; tags: N-terminal GST; dsDNA, one strand shown. In outline: as §1

For experiment [14], the target named is ELF4 (Homo sapiens, UniProt Q99607 1-663). The settings on record: protein: recombinant; tags: N-terminal GST; dsDNA, one strand shown. In outline:
as §1

In experiment [15] the target is T9, ELK4 (Homo sapiens, UniProt P28324-2 1-405).
T9 sequence: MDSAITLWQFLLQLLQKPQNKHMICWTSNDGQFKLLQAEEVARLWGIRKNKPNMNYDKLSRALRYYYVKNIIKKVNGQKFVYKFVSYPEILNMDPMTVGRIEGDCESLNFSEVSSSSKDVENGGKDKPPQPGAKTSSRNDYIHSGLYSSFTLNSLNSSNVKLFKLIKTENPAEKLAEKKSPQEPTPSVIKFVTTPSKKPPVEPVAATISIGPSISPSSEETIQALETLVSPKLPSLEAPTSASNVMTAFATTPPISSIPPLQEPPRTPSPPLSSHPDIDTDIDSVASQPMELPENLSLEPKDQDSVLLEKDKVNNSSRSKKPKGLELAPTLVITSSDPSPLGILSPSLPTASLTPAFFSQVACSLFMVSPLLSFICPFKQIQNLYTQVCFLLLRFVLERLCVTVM
To be noted: protein: recombinant; tags: N-terminal GST; dsDNA, one strand shown. In outline:
as §1

Experiment [16] addresses T10, ETV2 (Homo sapiens, UniProt O00321 1-342).
T10 sequence: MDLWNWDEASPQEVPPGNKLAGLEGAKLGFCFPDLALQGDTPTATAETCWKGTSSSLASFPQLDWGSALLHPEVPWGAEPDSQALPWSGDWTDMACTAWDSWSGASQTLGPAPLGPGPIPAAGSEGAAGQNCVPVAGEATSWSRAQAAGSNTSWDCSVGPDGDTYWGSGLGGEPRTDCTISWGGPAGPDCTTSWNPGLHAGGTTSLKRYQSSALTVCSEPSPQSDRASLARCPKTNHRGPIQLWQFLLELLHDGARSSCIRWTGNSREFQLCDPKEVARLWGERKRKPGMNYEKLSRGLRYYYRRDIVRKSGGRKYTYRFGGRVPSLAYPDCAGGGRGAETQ
To be noted: protein: recombinant; tags: N-terminal GST; dsDNA, one strand shown. The method in brief:
as §1

In experiment [17] the target is T11, ELF3 (Homo sapiens, UniProt P78545 1-371).
T11 sequence: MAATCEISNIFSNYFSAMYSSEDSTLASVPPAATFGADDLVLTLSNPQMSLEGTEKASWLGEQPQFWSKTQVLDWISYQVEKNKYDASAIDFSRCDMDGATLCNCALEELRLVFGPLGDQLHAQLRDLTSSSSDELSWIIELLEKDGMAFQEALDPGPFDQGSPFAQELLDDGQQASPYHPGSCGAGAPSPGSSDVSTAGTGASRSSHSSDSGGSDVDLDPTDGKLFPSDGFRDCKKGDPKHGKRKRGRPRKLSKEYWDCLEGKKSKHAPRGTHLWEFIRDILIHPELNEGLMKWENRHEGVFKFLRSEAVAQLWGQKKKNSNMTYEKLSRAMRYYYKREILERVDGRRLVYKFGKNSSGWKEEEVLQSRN
To be noted: protein: recombinant; tags: N-terminal GST; dsDNA, one strand shown. The method in brief: as §1

Experiment [18] deals with CRX (Homo sapiens, UniProt O43186 1-299). To be noted: protein: recombinant; tags: N-terminal GST; dsDNA, one strand shown. In outline:
as §1

Experiment [19] addresses ETV1 (Homo sapiens, UniProt P50549 1-477). To be noted: protein: recombinant; tags: N-terminal GST; dsDNA, one strand shown. The method in brief:
as §1

The text below walks through data of PMC7862700, “An all-to-all approach to the identification of sequence-specific readers for epigenetic DNA modifications on cytosine”.

Chain of HSF1 (Q00613 whole entry): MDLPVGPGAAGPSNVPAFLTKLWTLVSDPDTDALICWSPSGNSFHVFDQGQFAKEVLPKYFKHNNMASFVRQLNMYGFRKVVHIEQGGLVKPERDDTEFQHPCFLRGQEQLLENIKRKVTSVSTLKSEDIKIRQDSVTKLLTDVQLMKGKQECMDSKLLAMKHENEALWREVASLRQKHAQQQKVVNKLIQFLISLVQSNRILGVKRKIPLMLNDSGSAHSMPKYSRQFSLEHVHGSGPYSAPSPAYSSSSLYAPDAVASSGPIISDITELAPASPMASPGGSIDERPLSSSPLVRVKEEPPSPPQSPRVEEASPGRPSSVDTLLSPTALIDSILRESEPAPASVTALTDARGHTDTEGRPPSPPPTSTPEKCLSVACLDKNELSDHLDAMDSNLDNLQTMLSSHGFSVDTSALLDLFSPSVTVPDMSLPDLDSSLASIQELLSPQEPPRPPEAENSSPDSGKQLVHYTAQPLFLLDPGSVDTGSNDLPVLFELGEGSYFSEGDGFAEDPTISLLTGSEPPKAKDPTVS
Chain of ETV1 (P50549 whole entry): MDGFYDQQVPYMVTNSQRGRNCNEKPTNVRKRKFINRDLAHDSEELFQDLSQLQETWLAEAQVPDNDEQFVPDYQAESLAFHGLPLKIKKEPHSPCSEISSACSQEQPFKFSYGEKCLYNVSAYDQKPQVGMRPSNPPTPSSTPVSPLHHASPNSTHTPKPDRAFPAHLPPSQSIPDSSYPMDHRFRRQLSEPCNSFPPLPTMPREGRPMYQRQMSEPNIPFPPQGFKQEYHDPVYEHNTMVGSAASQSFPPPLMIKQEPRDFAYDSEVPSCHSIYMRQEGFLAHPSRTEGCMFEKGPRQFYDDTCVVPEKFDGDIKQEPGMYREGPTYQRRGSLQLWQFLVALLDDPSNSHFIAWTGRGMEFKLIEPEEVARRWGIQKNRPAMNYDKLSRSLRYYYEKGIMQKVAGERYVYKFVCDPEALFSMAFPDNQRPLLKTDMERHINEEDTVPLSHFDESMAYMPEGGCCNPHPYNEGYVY
Chain of SPIB (Q01892 whole entry): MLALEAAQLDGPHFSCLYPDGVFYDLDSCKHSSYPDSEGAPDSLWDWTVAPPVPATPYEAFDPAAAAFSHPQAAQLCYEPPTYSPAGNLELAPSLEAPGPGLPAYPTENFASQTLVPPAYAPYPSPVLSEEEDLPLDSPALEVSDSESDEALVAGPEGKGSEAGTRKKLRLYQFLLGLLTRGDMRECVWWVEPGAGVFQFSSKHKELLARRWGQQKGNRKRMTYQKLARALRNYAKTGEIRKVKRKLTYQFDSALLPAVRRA
Chain of ELF4 (Q99607 whole entry): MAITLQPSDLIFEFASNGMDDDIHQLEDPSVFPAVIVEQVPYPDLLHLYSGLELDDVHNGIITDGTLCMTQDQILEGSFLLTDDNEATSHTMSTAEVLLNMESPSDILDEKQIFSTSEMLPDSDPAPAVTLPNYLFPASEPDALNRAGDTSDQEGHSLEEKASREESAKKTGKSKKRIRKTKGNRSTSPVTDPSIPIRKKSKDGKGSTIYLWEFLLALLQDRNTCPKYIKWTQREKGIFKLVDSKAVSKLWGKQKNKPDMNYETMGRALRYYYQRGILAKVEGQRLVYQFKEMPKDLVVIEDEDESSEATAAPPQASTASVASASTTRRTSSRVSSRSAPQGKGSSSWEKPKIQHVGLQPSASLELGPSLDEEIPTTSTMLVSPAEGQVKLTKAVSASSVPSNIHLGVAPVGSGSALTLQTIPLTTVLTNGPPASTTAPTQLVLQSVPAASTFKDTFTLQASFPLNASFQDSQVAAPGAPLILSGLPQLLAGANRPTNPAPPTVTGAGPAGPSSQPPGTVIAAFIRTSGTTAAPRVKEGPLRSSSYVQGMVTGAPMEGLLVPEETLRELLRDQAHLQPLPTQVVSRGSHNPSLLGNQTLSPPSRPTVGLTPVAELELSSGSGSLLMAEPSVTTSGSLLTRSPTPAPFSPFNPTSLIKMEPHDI
Chain of CRX (O43186 whole entry): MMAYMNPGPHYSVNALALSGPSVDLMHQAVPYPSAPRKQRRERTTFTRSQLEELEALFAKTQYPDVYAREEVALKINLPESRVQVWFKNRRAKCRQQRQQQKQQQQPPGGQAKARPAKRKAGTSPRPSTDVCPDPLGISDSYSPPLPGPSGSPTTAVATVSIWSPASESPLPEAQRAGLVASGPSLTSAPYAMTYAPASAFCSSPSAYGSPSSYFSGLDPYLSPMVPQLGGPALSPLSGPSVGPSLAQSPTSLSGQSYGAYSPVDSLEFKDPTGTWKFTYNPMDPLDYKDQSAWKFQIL
Chain of ETV5 (P41161 whole entry): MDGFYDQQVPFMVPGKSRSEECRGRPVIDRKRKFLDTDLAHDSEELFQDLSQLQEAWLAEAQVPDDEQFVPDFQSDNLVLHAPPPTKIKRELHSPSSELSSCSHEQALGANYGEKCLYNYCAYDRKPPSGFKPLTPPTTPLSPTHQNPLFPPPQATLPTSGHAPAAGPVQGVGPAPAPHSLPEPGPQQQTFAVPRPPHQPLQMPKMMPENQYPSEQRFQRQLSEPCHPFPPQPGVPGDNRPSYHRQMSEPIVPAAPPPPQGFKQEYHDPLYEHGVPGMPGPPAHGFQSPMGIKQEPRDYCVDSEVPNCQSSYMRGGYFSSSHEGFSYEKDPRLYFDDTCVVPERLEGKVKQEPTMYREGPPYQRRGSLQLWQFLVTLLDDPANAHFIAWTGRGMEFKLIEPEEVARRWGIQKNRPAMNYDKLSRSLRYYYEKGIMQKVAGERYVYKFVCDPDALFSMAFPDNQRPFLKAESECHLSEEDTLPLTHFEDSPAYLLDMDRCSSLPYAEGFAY
Chain of ELF1 (P32519 whole entry): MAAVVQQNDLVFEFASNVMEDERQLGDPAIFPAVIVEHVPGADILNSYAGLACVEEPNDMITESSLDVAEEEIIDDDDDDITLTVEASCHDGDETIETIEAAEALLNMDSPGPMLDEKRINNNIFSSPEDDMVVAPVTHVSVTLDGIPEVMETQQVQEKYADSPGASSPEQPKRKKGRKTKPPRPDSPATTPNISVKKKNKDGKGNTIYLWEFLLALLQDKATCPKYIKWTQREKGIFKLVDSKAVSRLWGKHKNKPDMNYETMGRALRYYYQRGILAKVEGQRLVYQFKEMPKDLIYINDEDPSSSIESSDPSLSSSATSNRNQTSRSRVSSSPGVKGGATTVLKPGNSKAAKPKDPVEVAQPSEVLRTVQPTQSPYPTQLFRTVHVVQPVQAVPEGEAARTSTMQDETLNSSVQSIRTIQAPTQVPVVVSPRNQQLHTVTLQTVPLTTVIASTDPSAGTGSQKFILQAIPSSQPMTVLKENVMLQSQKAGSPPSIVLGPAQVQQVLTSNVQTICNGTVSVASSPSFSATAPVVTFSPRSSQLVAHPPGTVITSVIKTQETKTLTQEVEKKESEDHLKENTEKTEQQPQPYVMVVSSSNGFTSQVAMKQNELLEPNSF

Regarding AAATGC, the binding signal is 1.17 fold enrichment (6-mer frequency, TF over GST control) in experiment [1]; 1.29 fold enrichment (6-mer frequency, TF over GST control) in experiment [2]; 1.25 fold enrichment (6-mer frequency, TF over GST control) in [3]; 1.3 fold enrichment (6-mer frequency, TF over GST control) in experiment [4]; 1.25 fold enrichment (6-mer frequency, TF over GST control) in [5]; 1.25 fold enrichment (6-mer frequency, TF over GST control) in [6]. The binding signal in experiment [7] was 1.48 fold enrichment (6-mer frequency, TF over GST control); in experiment [8], 1.18 fold enrichment (6-mer frequency, TF over GST control); in experiment [9] it was 1.18 fold enrichment (6-mer frequency, TF over GST control); in experiment [10], 1.35 fold enrichment (6-mer frequency, TF over GST control); in [11], 1.34 fold enrichment (6-mer frequency, TF over GST control); in [12], 1.09 fold enrichment (6-mer frequency, TF over GST control). The binding signal in experiment [13] is 1.13 fold enrichment (6-mer frequency, TF over GST control); in experiment [14], 1.23 fold enrichment (6-mer frequency, TF over GST control); in [15], 1.37 fold enrichment (6-mer frequency, TF over GST control); in experiment [16] it was 1.23 fold enrichment (6-mer frequency, TF over GST control); in experiment [17], 1.35 fold enrichment (6-mer frequency, TF over GST control); in [18], 1.19 fold enrichment (6-mer frequency, TF over GST control). For the same sequence, the binding signal in experiment [19] was 1.26 fold enrichment (6-mer frequency, TF over GST control).
